Screens as filed in PubChem BioAssay.
ANO1 activ: TMEM16A chloride channel activators or potentiators, primary screen, cell-based, HTS | 0.3% of 340,000 active | B-score at 10 µM | Anoctamin-1 (Mus musculus), Q8BHY3 | HEK293 TMEM16A/YFP-H148Q/I152L, iodide quench fluorescence; active compounds read low;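 active = fluorescence-ratio B-score plate-corrected deviation score at least 3 library SD below zero, with starting fluorescence score within 5 deviations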;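 note: channel opened by trigger with iodide after compound preincubation; score built on the fluorescence ratio of max minus min over baseline; more negative score means more quench and so TMEM16A activation or potentiation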
TLR4 MyD88 comp: inhibitors of TLR4-MyD88 association in cells, primary screen, cell-based, HeLa CL3-4, BLA complementation, FRET ratio; inhibition, % at 8.4 µM; Toll-like receptor 4 (Homo sapiens) + Myeloid differentiation primary response protein …; 0.18% of 200,000 active; AID 861, 2007; HeLa CL3-4 TLR4/MyD88 BLA complementation; in the data active = inhibition above about 25%;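 note: 0% = vehicle and 100% = reference inhibitor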
NOD2 RIPK2 PPI: NOD2-RIPK2 binding disruptors in cells, primary screen, fluorescence, CHO cells, BLA complementation; Receptor-interacting serine/threonine-protein kinase 2 (Homo sapiens), O43353; CCF4 ratio; inhibition, % at 4.98 µM; 0.38% of 360,000 active; AID 624267, 2012; in the data active = inhibition above about 21%;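 note: 0% = vehicle only and 100% = reference blocker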
TLR9-MyD88 inh: inhibitors of TLR9-MyD88 association in cells, primary screen, cell-based, CHO, BLA complementation, fluorescence. CCF4 FRET ratio. 0.21% of 340,000 active. inhibition, % at 4.98 µM. AID 504734, 2011. Toll-like receptor 9 (Homo sapiens) + Myeloid differentiation primary response protein …;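 active = inhibition above the mean over all tested compounds plus 3 SD, cut at about 21% in these data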;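 note: 0% = DMSO only wells and 100% = clavulanate BLA inhibitor control wells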
Target sequence (Q99836 whole entry, looked up): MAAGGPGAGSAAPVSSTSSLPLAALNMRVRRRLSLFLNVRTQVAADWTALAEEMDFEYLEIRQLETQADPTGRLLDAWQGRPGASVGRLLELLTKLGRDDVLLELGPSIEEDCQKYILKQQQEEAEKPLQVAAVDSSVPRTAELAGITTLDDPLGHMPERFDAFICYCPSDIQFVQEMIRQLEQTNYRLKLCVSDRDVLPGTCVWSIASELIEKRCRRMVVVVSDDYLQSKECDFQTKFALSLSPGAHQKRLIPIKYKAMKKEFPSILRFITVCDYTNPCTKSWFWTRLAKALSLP
Target sequence (Q9NR96 whole entry, looked up): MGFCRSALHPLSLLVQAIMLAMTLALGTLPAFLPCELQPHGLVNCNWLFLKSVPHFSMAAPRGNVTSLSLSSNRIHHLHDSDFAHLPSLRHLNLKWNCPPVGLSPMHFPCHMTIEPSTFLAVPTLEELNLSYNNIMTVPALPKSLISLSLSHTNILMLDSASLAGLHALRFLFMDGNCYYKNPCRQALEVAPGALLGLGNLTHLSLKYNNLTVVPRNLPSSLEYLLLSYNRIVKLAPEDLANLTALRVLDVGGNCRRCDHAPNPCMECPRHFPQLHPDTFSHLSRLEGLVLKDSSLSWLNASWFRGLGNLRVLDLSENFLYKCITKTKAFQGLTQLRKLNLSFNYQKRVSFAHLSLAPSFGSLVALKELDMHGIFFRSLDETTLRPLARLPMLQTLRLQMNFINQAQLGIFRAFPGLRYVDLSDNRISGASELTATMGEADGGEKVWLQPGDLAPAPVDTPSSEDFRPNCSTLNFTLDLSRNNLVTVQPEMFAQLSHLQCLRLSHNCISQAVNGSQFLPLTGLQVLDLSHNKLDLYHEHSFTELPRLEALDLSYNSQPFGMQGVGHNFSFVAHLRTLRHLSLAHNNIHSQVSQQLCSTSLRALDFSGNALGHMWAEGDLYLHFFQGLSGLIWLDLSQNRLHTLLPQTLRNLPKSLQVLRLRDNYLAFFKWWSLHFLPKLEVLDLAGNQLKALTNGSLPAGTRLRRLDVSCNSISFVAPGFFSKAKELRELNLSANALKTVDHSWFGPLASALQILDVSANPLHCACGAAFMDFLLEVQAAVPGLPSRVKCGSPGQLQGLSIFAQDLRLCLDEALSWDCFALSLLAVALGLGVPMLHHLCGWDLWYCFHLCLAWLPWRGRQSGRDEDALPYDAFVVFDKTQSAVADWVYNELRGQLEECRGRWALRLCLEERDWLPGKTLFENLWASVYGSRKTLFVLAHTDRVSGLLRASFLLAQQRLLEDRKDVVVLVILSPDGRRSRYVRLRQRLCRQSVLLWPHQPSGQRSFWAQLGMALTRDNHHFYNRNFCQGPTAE
GRK2 aptamer HTS: compounds blocking aptamer binding on GRK2 – biochemical, human GRK2, bead flow cytometry, HTS, primary screen; AID 488847, 2010; FAM-aptamer displacement from GRK2; Beta-adrenergic receptor kinase 1 (Homo sapiens), P25098; 0.59% of 330,000 active; inhibition of aptamer binding, % at 10 µM;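 active = inhibition of aptamer binding above 40%, roughly 3 SD of noise, on plates passing a quality check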;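 note: median bead fluorescence of bound FAM aptamer so fluorescent compounds give negative values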
ANO1 block: TMEM16A chloride channel inhibitors, primary screen, cell-based, HTS; 1.2% of 310,000 active; HEK293 TMEM16A/YFP iodide influx fluorescence, ionomycin; Anoctamin-1 (Mus musculus), Q8BHY3; normalized B-score (activity score, 25-100; higher = stronger inhibition) at 10 µM;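 active = ratio plate-corrected score three or more library SD toward inhibition, starting fluorescence score within five deviations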;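 note: score derived from kinetic fluorescence span divided by baseline fluorescence per well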
The depositor's hits bear a star; i = inactive; . = not tested or not shown. Most compounds without a hit are left out; they make up all but 2.2% or so of the library.

SMILES	ANO1 activ	TLR4 MyD88 comp	NOD2 RIPK2 PPI	TLR9-MyD88 inh	GRK2 aptamer HTS	ANO1 block
NC(CCCCc1ccccc1)c1cccc2ccccc12 (stereo unspecified)	.	.	.	.	0.0	25*
COc1cccc(N=Nc2c(=O)[nH]n3c(=O)c4c([nH]c23)CCC4)c1	i	10.0	-7.2	-4.1	9.0	i
O=C(N/N=C/c1ccc(F)cc1)c1c(O)c2ccccc2[nH]c1=O	i	3.1	-2.5	-1.8	0.0	i
Cc1noc(C)c1-c1ccc(C(=O)Nc2cccc(C(F)(F)F)c2)c2occc12	.	.	-1.9	.	.	.
Cc1cc(O)c2c(c1)C(=O)c1cc(O)cc(O)c1C2=O	i	.	-4.0	-3.6	0.0	100*
Cc1ccc2nc(N(CCCN(C)C)C(=O)c3ccc(S(=O)(=O)N4CCc5ccccc5C4)cc3)sc2c1	-5.3*	.	7.7	-0.2	40.0	i
CC(C)n1c2ccccc2c2cc([N+](=O)[O-])ccc21	i	-5.3	-2.9	-5.1	5.0	i
Nc1c(-c2ccc(F)c(F)c2)nc2ncccn12	.	.	0.7	.	.	.
CCc1ccc(-c2cc3c(=O)n(CC(=O)NCCCN4CCN(C)CC4)ncn3n2)cc1	i	.	-10.2	6.2	0.0	i
CC[C@H](C)/C=C(C)/C=C/c1cc2c(cn1)C(=O)[C@@](C)(OC(C)=O)C(O)=C2Cl	.	.	-16.7	.	.	.
CCOc1ccc(OCC(=O)OCc2cc(=O)n3cc(Br)ccc3n2)cc1	-10.2*	.	-1.9	6.3	1.0	.
CCCCNC(=O)C(NC(=O)c1cccnc1)C(=O)c1ccccc1 (stereo unspecified)	.	.	-5.8	.	.	.
CC(=O)NC(c1ccccc1)c1nc(-c2ccc(Cl)cc2)cs1 (stereo unspecified)	.	.	-0.7	.	.	.
O=S(=O)(Nc1nc(-c2sccc2Cl)cs1)c1cc(Cl)ccc1Cl	i	7.6	-13.9	7.2	0.0	100*
O=C(O)CSCC(=O)N(Cc1ccccc1)c1nc(-c2ccccc2)c(-c2ccccc2)s1	i	.	-0.7	4.8	0.0	100*
CCOc1ccccc1OCCCCCc1c(C)n[nH]c1C	i	5.1	4.9	-9.5	1.0	i
CC(C)CN1C(=O)CSCC1(C)C(=O)NC(C)C (stereo unspecified)	.	.	-8.8	.	.	.
CC(C)[C@@]1(c2ccc(Cl)cc2)ON(c2ccccc2C(F)(F)F)C1=O	.	.	.	.	3.0	.
CC(=O)c1ccc(S(=O)(=O)N2CCN(C(=O)CSc3ccc(C)c(C)c3)CC2)cc1	i	.	-2.1	-2.6	2.0	i
CC(C)(C)c1ccc(C(=O)c2c[nH]c(C(=O)NCc3cccs3)c2)cc1	-8.1*	-13.0	12.4	-16.8	0.0	i
COc1ccc(Nc2nc3ccccc3nc2NS(=O)(=O)c2cccs2)cc1	i	-8.9	3.4	-6.0	13.0	i
Cn1c(Sc2ccccc2Cl)c(C=O)c2ccccc21	i	-0.6	5.2	-2.7	0.0	100*
CC(C)NC(=O)C1(C)CN(S(C)(=O)=O)CC(=O)N1Cc1ccc2c(c1)OCO2 (stereo unspecified)	.	.	-4.9	.	.	.
NS(=O)(=O)c1ccc(N2CCCC2=O)c([N+](=O)[O-])c1	-4.87*	4.6	-0.6	-1.1	2.0	i
CCOC(=O)c1cnn(-c2sc(C(=O)OCC)c(C)c2C(=O)OCC)c1N	i	16.0	9.9	-10.5	12.0	100*
SMILES	ANO1 activ	TLR4 MyD88 comp	NOD2 RIPK2 PPI	TLR9-MyD88 inh	GRK2 aptamer HTS	ANO1 block
O=C(CN1C(=O)C2CC=CCC2C1=O)NC1CCCc2ccccc21 (stereo unspecified)	-22.8*	6.8	-6.9	-7.9	15.0	i
N#Cc1ccccc1S(=O)(=O)N1CCN(C(=O)CCC2CCCC2)CC1	-23.4*	.	-11.5	-14.2	0.0	.
COc1ccc(NC(=O)NCC(C)CSc2ccc(C)cc2)c(OC)c1 (stereo unspecified)	i	.	1.9	5.7	0.0	i
CCOC(=O)C1=NOC2(C1)C(=O)Nc1ccc(OC)cc12 (stereo unspecified)	.	.	-9.3	.	.	.
CCCCCCCCCCOC(=O)Cn1c(COc2ccccc2OC)[n+](C)c2ccccc21	-5.76*	.	8.7	4.0	0.0	100*
O=C(O)c1ccc(NS(=O)(=O)/C=C/c2ccccc2)cc1	i	5.8	3.7	10.5	55.0*	i
Cc1ccc[n+](CC(=O)Nc2ccc(C)c(C)c2)c1	i	.	-4.5	-8.6	0.0	i
C[C@@H](c1ccccc1)N1C[C@@H](COCc2ccccc2)Oc2cc(N3CC[C@@H](N(C)C)C3)ccc2S1(=O)=O	.	.	-10.3	.	.	.
O=C(Nc1cccc(F)c1)c1c(O)c2cccc3c2n(c1=O)CCC3	.	-5.4	.	.	78.0*	i
Cc1ccc(N2CC(C(=O)NCc3n[nH]c(=O)c4ccccc34)CC2=O)cc1 (stereo unspecified)	i	.	-8.2	-2.8	0.0	i
COc1ccc(-n2nc3c(c2NC(=O)c2ccc4c(c2)OCO4)CS(=O)(=O)C3)cc1	i	.	-3.1	5.8	1.0	i
CCOC(=O)N1CCN(c2ccnc3cc(Cl)ccc23)CC1	i	.	5.8	-4.6	0.0	i
O=C(CSc1ncnc2sc3c(c12)CCCC3)c1ccccc1	-4.99*	-8.3	0.3	-5.4	0.0	i
COc1cc(CC(=O)NC2CCCc3ccccc32)cc(OC)c1OC (stereo unspecified)	i	.	92.1*	6.1	0.0	i
COCCOC(=O)c1c(NC(=O)COC(=O)Cc2cccc(OC)c2)sc(C(N)=O)c1C	i	.	-6.0	-12.1	83.0*	i
CC(=O)Nc1ccc(S(=O)(=O)N(C)c2ccccc2)cc1	i	2.7	-6.6	-8.8	8.0	i
COC(=O)c1ccc(=O)c2nc3/c(=C/O)c(O)cc(=O)c3[nH]c12	i	.	-8.2	-0.2	67.0*	i
COc1ccc(C(NC(=O)C2CCN(CCOc3ccc(Cl)cc3Cl)CC2)c2cccs2)cc1 (stereo unspecified)	.	.	-4.8	.	.	.
CCCNC(=S)N1CCC(Cc2ccccc2)CC1	i	.	-13.8	8.3	0.0	i
CC(C)CC(=O)/C(=C\c1ccc(Cl)cc1Cl)n1cncn1	-7.12*	12.6	-4.0	-2.9	.	.
